This is a sample that favours compounds with a hit; in the whole collection about 4.6% have one here.
Epigenetic derep: Quantitative High-Throughput Screen for Regulators of Epigenetic Control | Potency, µM (series often up to 53.9 µM), for inactives: at the top dose GFP activation, usual class: activators | murine LDR cells, GFP reporter derepression, 30 h | hit rate 0.2% among 280,000 | AID 1865, 2009; active means well fitted activation curve with a large enough effect; inconclusive means small, poorly fitted or top-dose-only effect; further: potency means the concentration at half of the fitted maximal effect; % of control where 0% means no effect; nearly all actives have a fitted effect of over 60% in size
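GFP-positive cell count by laser-scanning cytometry (objects 20–120 um) after 30 h, 37 C compound exposure of murine LDR cells; reporter is CMV-GFP integrated at a silenced locus, inducible by HDAC or DNMT inhibitors.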
D1 PAM: Potentiators of Human D1 Dopamine Receptor: qHTS. hit rate 0.036% among 360,000. potentiation, % at 10 µM. D(1A) dopamine receptor (Homo sapiens), P21728. HEK293 TREx D1 cells, calcium flux, dopamine EC20 potentiation. AID 504651, 2011; in the data active means potentiation above about 30%; further: 0% is about no effect
Target sequence (P21728 whole entry, looked up): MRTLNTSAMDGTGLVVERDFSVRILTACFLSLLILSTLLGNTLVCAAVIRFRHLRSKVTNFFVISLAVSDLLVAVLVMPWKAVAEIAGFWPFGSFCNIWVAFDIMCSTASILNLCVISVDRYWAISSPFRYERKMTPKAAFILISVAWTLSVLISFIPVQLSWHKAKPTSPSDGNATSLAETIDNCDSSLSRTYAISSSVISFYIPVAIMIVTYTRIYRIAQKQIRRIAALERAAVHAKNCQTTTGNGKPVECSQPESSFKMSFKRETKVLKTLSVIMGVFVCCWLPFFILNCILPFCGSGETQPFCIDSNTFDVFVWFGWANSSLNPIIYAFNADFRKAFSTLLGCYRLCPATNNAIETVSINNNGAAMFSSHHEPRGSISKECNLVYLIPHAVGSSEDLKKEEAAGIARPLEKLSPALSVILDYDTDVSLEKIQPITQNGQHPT
D1 antagonist: Antagonist of Human D 1 Dopamine Receptor: qHTS. D(1A) dopamine receptor (Homo sapiens), P21728. HEK293 TREx D1 cells, calcium flux, dopamine EC80; stronger effect = lower value. activity change, negative = inhibition, % at 10 µM. hit rate 3.2% among 360,000; in the data active means activity change below about -30%; further: on the % scale 0 is the no-effect control and ±100 the full control effect
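Kinetic fluorescence of a calcium dye serves as the read-out. D1-expressing Hek293 Trex cells, induced overnight at 30 C, are exposed to compound for 180 s before an EC80 dopamine addition, then read 180 s further.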
TRHR enhancer: qHTS for Small Molecule Agonists and Allosteric Enhancers of Human TRH Receptor: Primary Screen for Enhancers; TRHR cells, fluo-8 calcium fluorescence, EC20 TRH enhancement; Thyrotropin-releasing hormone receptor (Homo sapiens), P34981; hit rate 0.66% among 360,000; enhancement, % at 2 µM; in the data active means enhancement above about 30%; further: 0% is about no effect
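TRHR-expressing cells loaded with fluo-8 calcium dye were read kinetically (ex 480/em 530) during compound addition, then stimulated with an EC20 of TRH (10 nM final). Enhancement of the Gq-mediated intracellular calcium response was scored.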
TRHR agonist: qHTS for Small Molecule Agonists and Allosteric Enhancers of Human TRH Receptor: Primary Screen for Agonists | AID 493084, 2011 | TRHR cells, calcium flux fluo-8, FDSS agonist mode | activation, % at 2 µM | hit rate 0.18% among 360,000 | Thyrotropin-releasing hormone receptor (Homo sapiens), P34981; further: 0% is about no effect
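TRHR-expressing cells, plated overnight in medium with 10% serum, were loaded with fluo-8 calcium dye at room temperature. After a 10 s baseline, library compound was pin-added and calcium release was recorded kinetically (ex 480/em 530) as agonist response.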
D1 agonist: Allosteric Agonists of the Human D1 Dopamine Receptor: qHTS | D(1A) dopamine receptor (Homo sapiens), P21728 | HEK293 T-REx D1 cells, calcium flux, agonist mode | activation, % at 2 µM | hit rate 1% among 360,000 | AID 504660, 2011; further: 0% is about no effect
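Inducible HEK293 T-REx D1 cells, force-coupled to calcium signalling, were plated at 4000 cells/well with tetracycline and held overnight at 30 C. After no-wash calcium dye loading, compound-evoked calcium rise over 180 s flagged agonists.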
Numbers without * were called inactive; ? = inconclusive; / = no result shown. Unless noted, no stated cut-off is given here; in the data, active means activation above about 30%; inactive means the rest.

SMILES | Epigenetic derep | D1 PAM | D1 antagonist | TRHR enhancer | TRHR agonist | D1 agonist
C/C(=N\NC(=O)c1c(C)nc2ccccn12)c1ccccc1F | / | -7 | -30 | -5 | 0 | 6
CC(C)N1CCc2c(sc(NC(=O)c3ccc(C(=O)c4ccccc4)cc3)c2C(N)=O)C1 | / | -6 | 8 | 1 | 8 | 14
CCOC(=O)c1c(C)oc2ccc(N(C(=O)Oc3ccccc3)S(=O)(=O)c3ccc(CC)cc3)cc12 | -2% | 0 | -5 | 5 | 0 | 3
Cc1[nH]c2ccccc2c1CN1CCC(Cc2ccccc2)CC1 | 3% | 1 | -63* | 1 | -3 | 90*
CC1=C(C(=O)Nc2ccccc2C)C(c2ccc[nH]2)n2ncnc2N1 (centres undefined) | -2% | -1 | 7 | 8 | 2 | 2
CCc1ccc(NC(=O)c2sc3nc(C)c(C(=O)Nc4ccc(C)cc4C)c(-c4ccco4)c3c2N)cc1 | 18µM* | 3 | -5 | 1 | 6 | 46*
Nc1nc(C2CC2)c(Sc2sc(N)nc2C2CC2)s1 | -1% | 0 | -49* | -1 | 1 | 24
CN1CCC(N(C)S(=O)(=O)c2ccc(NC(=O)COc3ccc(Cl)cc3)cc2)CC1 | / | -3 | -18 | 0 | 2 | 48*
Cc1nnc(N2C(=O)C(O)=C(C(=O)c3ccco3)C2c2ccc(C(C)(C)C)cc2)s1 (centres undefined) | -1% | -5 | 3 | -2 | 8 | 28
Cc1cccc(C(=O)N2CCc3cc(CNC(=O)c4ccnn4C)ccc32)c1 | -1% | -3 | -36* | 2 | -1 | 16
COc1ccccc1CNC(=O)Cn1ncn2c(cc3sccc32)c1=O | 7% | -3 | 9 | 13 | 0 | 0
O=C(NCc1cccc(F)c1)c1ccccc1NC(=O)c1nsc2ccccc12 | 2% | 1 | 6 | 1 | 0 | 4
Clc1ccc(-c2noc3ncnc(NCCc4ccccc4)c23)cc1 | -1% | 2 | -8 | 8 | 1 | 7
Cc1ccc(S(=O)(=O)NCc2ccc(C(=O)NCCCN3CCC(Cc4ccccc4)CC3)cc2)cc1 | 0% | -15 | -83* | 5 | 0 | 30
COC(=O)c1cccnc1-n1c(=O)c2cccnc2n(CC(=O)Nc2cccc(C)c2)c1=O | 3% | 0 | 2 | 2 | -1 | 9
CCc1ccc(Cn2c(CNS(=O)(=O)c3ccc([N+](=O)[O-])cc3)nc3cccnc32)cc1 | 3% | -4 | -2 | -2 | 0 | 5
COc1ccccc1NC(=O)CSc1nc2ccccc2cc1Cc1ccccc1 | 1% | -3 | -33* | -8 | 0 | 6
CC(=O)N1CCC(N(Cc2ccc(C)o2)C(=O)Nc2ccc(C)cc2)CC1 | -1% | 6 | 2 | 5 | 0 | -2
Cc1[nH]n(-c2ccccc2)c(=O)c1N=Nc1cccc(C(=O)O)c1 | / | 3 | -37* | 1 | 1 | 1
CCS(=O)(=O)c1ncc(N(Cc2cccc(F)c2)Cc2ccco2)c(C(=O)Nc2ccccc2Cl)n1 | -3% | 2 | 6 | 1 | 1 | 1
Cc1cc(NC(=O)c2ccc(Cl)cc2)cc(C)c1OCC(=O)N1CCOCC1 | / | 0 | 5 | -5 | 0 | 4
Cc1cc(C)cc(C(=O)N(Cc2nc(-c3ccc(Cl)cc3)no2)C(C)C)c1 | -1% | -4 | -8 | -5 | 0 | 8
CCOc1cc(C(=O)Nc2ccc([N+](=O)[O-])cn2)cc(OCC)c1OCC | 1% | -5 | -51* | -3 | 0 | 4
Cc1c(Cl)cccc1NC(=O)Nc1nnc(N(C)Cc2ccccc2)s1 | 0% | 4 | -6 | -3 | -1 | 1
CCCc1nc2oc3ccccc3c(=O)c2c(=O)n1-c1ccc(C)cc1 | -3% | 1 | 6 | -3 | 12 | 37*
CCSc1nnc2ccc(-c3ccc(C)cc3)nn12 | / | -4 | -28 | -3 | 0 | 59*
Cc1ccc(NC(=O)CCCNC(=O)c2ccc(Cl)cc2)c(O)c1 | / | 1 | -32* | -3 | -1 | 3
Nc1c(C(=O)c2ccc(Cl)cc2)sc2nsc(SCCN3CCOCC3)c12 | 20µM* | -1 | -25 | -5 | 27 | 103*
O=[N+]([O-])c1ccc(-n2ccnc2)cc1 | 0% | -9 | -38* | 0 | 1 | 2

Bioassay records: PubChem BioAssay, National Center for Advancing Translational Sciences (NCATS)
